Measurements: PubChem BioAssay (EPA / NIEHS)
Records with an inconclusive call do not appear. Activity calls are given as the source filed them. The calls were made as follows: active = hit-call score of the fitted dose curve at least 0.9, where 1 is the maximum; inconclusive = response in the unintended direction; inactive = score below 0.9.

What was measured:
[1] = TOX21_p53_BLA_p2_viability: Viability Assessment in the Tox21 HCT-116 p53 Agonism Beta-lactamase Assay, Phase 2 (AID 2283591);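 also: compound exposure lasted 16 h at 37 °C; actives lower the ATP signal meaning cytotoxicity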
Procedure, shortened: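 HCT-116 p53-bla cells (4000/well) rested 5 h at 37C, then received compounds in DMSO (217-fold dilution) for 16 h at 37C, 5% CO2. After the CCF4 read, CellTiter-Glo was added; ATP luminescence was read after 30 min at room temperature.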

[2] = molecular target: Cellular tumor antigen p53 (Homo sapiens) (UniProt P04637); assay: TOX21_p53_BLA_p2_ratio: Tox21 HCT-116 p53 Agonism Beta-lactamase Assay, Ratio, Phase 2 (AID 2283592)
Procedure, shortened: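 Human colon HCT116 cells with an inducible p53 beta-lactamase reporter are exposed to test chemicals for 16 h at 37C. Reporter induction is read as the 460/530 nm emission ratio after CCF4-AM loading, normalized to DMSO.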

[3] = molecular target: Cellular tumor antigen p53 (Homo sapiens) (UniProt P04637); assay: TOX21_p53_BLA_p5_ratio: Tox21 HCT-116 p53 Agonism Beta-lactamase Assay, Ratio, Phase 5 (AID 2283599)
Procedure, shortened: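 HCT-116 cells carrying a p53-inducible beta-lactamase reporter were seeded at 4000 cells/well and dosed after 5 h with compound in DMSO (217-fold dilution). After 16 h at 37C, CCF4-AM substrate was added for 2 h, and the 460/530 nm emission ratio was scored as gain-of-signal versus DMSO.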

[4] = TOX21_p53_BLA_p5_viability: Viability Assessment in the Tox21 HCT-116 p53 Agonism Beta-lactamase Assay, Phase 5 (AID 2283600)
Procedure, shortened: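 Seeded cells (4000/well) settle 5 h before compound addition. Plates then incubate 16 h at 37C, receive FRET substrate for 2 h, and finally CellTiter-Glo, with luminescence measured after a 30 min room-temperature incubation.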

[5] = TOX21_p53_BLA_p3_viability: Viability Assessment in the Tox21 HCT-116 p53 Agonism Beta-lactamase Assay, Phase 3 (AID 2283593);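 also: cells exposed to compound for 16 h before reading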
Procedure, shortened: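 HCT-116 cells (4000/well) rested 5 h at 37C, then got DMSO compounds by pin tool (217-fold dilution) for 16 h at 37C, 5% CO2. After the bla read, CellTiter-Glo was added and luminescence read at 30 min, room temperature.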

[6] = molecular target: Cellular tumor antigen p53 (Homo sapiens) (UniProt P04637); assay: TOX21_p53_BLA_p3_ratio: Tox21 HCT-116 p53 Agonism Beta-lactamase Assay, Ratio, Phase 3 (AID 2283596)
Procedure, shortened: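 HCT116 p53-bla cells (4000/well) given compound in DMSO (217-fold dilution) after 5 h, incubated 16 h at 37C. CCF4-AM substrate 2 h at room temperature; 460/530 nm emission ratio, gain fitted against DMSO.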

[7] = TOX21_p53_BLA_p4_viability: Viability Assessment in the Tox21 HCT-116 p53 Agonism Beta-lactamase Assay, Phase 4 (AID 2283597);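 also: hits lower the luminescence signal meaning cytotoxicity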
Procedure, shortened: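 Luminescent ATP readout (CellTiter-Glo, 30 min, room temperature) in the same wells as the p53 bla ratio. HCT116 cells were treated for 16 h at 37C with DMSO-dissolved compounds.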

[8] = molecular target: Cellular tumor antigen p53 (Homo sapiens) (UniProt P04637); assay: TOX21_p53_BLA_p4_ratio: Tox21 HCT-116 p53 Agonism Beta-lactamase Assay, Ratio, Phase 4 (AID 2283601)
Procedure, shortened: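 HCT116 cells carrying an inducible beta-lactamase reporter were plated at 4000 cells/well, rested 5 h, then exposed to compounds in DMSO (217-fold dilution) for 16 h at 37C. CCF4-AM substrate was loaded 2 h at room temperature; 460/530 nm emission ratio scored gain-of-signal versus DMSO.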

Measured: outcome

Cellular tumor antigen p53 (Homo sapiens), sequence (P04637 whole entry, looked up): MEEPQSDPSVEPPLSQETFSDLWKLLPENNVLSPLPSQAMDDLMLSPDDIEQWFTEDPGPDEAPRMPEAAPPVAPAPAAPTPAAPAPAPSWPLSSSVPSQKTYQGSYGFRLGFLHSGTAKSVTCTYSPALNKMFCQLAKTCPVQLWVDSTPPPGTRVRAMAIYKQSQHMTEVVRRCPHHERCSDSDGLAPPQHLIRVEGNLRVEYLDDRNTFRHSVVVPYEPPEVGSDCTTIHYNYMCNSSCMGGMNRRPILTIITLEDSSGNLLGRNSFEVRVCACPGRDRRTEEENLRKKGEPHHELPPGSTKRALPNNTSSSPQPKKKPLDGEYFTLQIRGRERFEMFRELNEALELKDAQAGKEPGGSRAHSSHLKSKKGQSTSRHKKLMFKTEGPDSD

CN(C)CCc1c[nH]c2cccc(OP(=O)(O)O)c12
inactive: [1] | [2] | [3] | [4]

CC(C)c1ccc(NC(=O)N(C)C)cc1
not listed: [2]
inactive: all other assays above

C[C@H]1CC[C@]2(NC1)O[C@H]1C[C@H]3[C@@H]4CC[C@H]5C[C@@H](O)CC[C@]5(C)[C@H]4CC[C@]3(C)[C@H]1[C@@H]2C
not listed: [2] | [8]
inactive: all other assays above

CC(C)C[C@H]1C(=O)N2CCC[C@H]2[C@]2(O)O[C@](NC(=O)[C@@H]3C[C@@H]4c5cccc6[nH]cc(c56)C[C@H]4N(C)C3)(C(C)C)C(=O)N12
not listed: [2]
inactive: all other assays above
